# Reference: PubChem BioAssay (EPA / NIEHS)
# Inconclusive results are not listed. Active and inactive are the calls of the source. Rule for the calls, unless noted: active = hit-call score of the fitted dose curve at least 0.9, where 1 is the maximum; inconclusive = response in the unintended direction; inactive = score below 0.9.
# What was measured:
# DIO3 (gene 1735) = assay: CCTE_GLTED_hDIO3: CCTE's human Deiodinase 3 (DIO3) Inhibition Assay, Great Lakes Toxicology and Ecology Division (GLTED) Lab (AID 2284055);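 note: potency is for inhibition seen as loss of released iodide signal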
# Outline: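 Human type 3 deiodinase, expressed via adenovirus system, was exposed to test chemicals for 3 hours in a cell-free format. Released iodide was then determined spectrophotometrically by Sandell-Kolthoff; plates ran in triplicate.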
# [1] = CCTE_Shafer_MEA_acute_AB: CCTE's Alamar Blue Assay for Cytotoxicity in the Neural Acute Assay, Shafer Lab (AID 2284069);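 note: active compounds lower the viability signal compared with DMSO wells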
# Outline: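 Metabolic activity in chemically exposed rat cortical neurons (MEA cultures, day 13/15 post-plating) measured via CellTiter Blue resazurin reduction, 544/590 nm fluorescence; fitted relative to DMSO, with signal loss indicating reduced viability.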
# [2] = CCTE_Shafer_MEA_acute_LDH: CCTE's Lactate Dehydrogenase Assay for Cytotoxicity in the Neural Acute Assay, Shafer Lab (AID 2284086);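 note: active means LDH release rises above DMSO vehicle level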
# Outline: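 Medium collected from MEA wells of primary rat cortical cultures (DIV 13 or 15) immediately after 40 min chemical exposure is assayed spectrophotometrically for lactate dehydrogenase activity. Endpoint fitted in positive direction versus DMSO.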
# [3] = CCTE_Shafer_MEA_dev_per_network_spike_spike_percent: CCTE's Neural Network Formation Assay for Percent of Spikes in a Network Spike, Shafer Lab (AID 2284054; active = hit-call score of the fitted dose curve at least 0.9, where 1 is the maximum; inactive = score below 0.9)
# Outline: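 Developing networks of rat cortical neurons are dosed at day 0 and recorded extracellularly four times up to day 12. The endpoint is the area under the curve of percent spikes in network spikes, fitted in the negative direction relative to DMSO.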
# [4] = CCTE_Shafer_MEA_dev_mutual_information_norm: CCTE's Neural Network Formation Assay for Mutual Information Normalization, Shafer Lab (AID 2284091; active = hit-call score of the fitted dose curve at least 0.9, where 1 is the maximum; inactive = score below 0.9)
# Outline: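 Exposure of primary rat cortical neurons began at plating and ran to DIV 12, with full media and treatment renewal after DIV 5 and 9 recordings. Mutual information AUC (DIV 5–12) was analysed for loss versus DMSO.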
# [5] = CCTE_Shafer_MEA_dev_correlation_coefficient_mean: CCTE's Neural Network Formation Assay for Mean Correlation Coefficient, Shafer Lab (AID 2284093; active = hit-call score of the fitted dose curve at least 0.9, where 1 is the maximum; inactive = score below 0.9)
# Outline: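 Read-out: well-mean correlation coefficient of spike trains between electrode pairs, collapsed over four recording days as trapezoidal area-under-the-curve. Developing rat cortical neuron networks grown on MEAs received test chemical continuously from plating.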
smiles,measurement,setting,value
CCOC(=O)O[C@H](C)OC(=O)c1ccc2c(c1)cc(C(=O)NC1CCN(C(C)C)CC1)n2Cc1cc(-c2ccc(Cl)s2)on1,AC50,DIO3 (gene 1735),1.16 µM (active)
COc1cccc([C@H](O)C2CCN(CCc3ccc(F)cc3)CC2)c1OC,outcome,[1],inactive
same,outcome,[2],inactive
CCCCCCCCOC(=O)c1cc(O)c(O)c(O)c1,AC50,DIO3 (gene 1735),76.5 µM (active)
same,outcome,[1],inactive
same,outcome,[2],inactive
CCN(CC)C(=O)c1cc(S(=O)(=O)Cc2ccccc2)c(N2CCC(c3ccccc3)CC2)cc1N(CC)CCN(C)C,AC50,DIO3 (gene 1735),53.4 µM (active)
same,outcome,[1],inactive
same,outcome,[2],inactive
Clc1ccccc1C(c1ccccc1)(c1ccccc1)n1ccnc1,outcome,[3],inactive
same,outcome,[1],inactive
same,outcome,[2],inactive
same,outcome,[4],inactive
same,outcome,[5],inactive
